Reference: PubChem BioAssay AID651826 (Vanderbilt Specialized Chemistry Center, 2012)
Active and inactive are the calls of the source.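 Rule for the calls: active = inhibition above 50% of specific binding or functional response at a panel target; inactive = the rest.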

Experiment: radioligand displacement at GPCRs, transporters, channels – biochemical, Ricerca panel, radioligand binding, selectivity assay for E-cadherin project, profiling panel (AID 651826)
Settings: Ricerca radioligand binding/enzyme panel, % inhibition, at 10 µM, stronger effect = higher value

With `O=C(NCCCNC(=O)c1ccc[nH]c1=O)c1cc(-c2ccccc2)on1` the inhibition was 74% (active), the inhibition (measured here: 5-HT1A binding) was -4% and the inhibition (measured here: GABAA muscimol site binding) was 20%. The inhibition (measured here: adenosine A1 binding) was 71%, the inhibition (measured here: cannabinoid CB1 binding) was -23% and the inhibition (measured here: dopamine D3 binding) was 18%. The inhibition (measured here: dopamine transporter binding) was 31%, the inhibition (measured here: hERG channel binding) was 13% and the inhibition (measured here: mu opioid binding) was -5%. For the same compound, the inhibition (measured here: muscarinic M1 binding) was 9%, the inhibition (measured here: norepinephrine transporter binding) was 13% and the inhibition (measured here: serotonin transporter binding) was 10%. It also gave an inhibition (measured here: sigma1 receptor binding) of 47%.
